The list is not random: actives were taken first. Their share in the collection is about 2.9%.
Beta2AR agonist = beta2AR agonists driving receptor internalization, primary screen, cell-based, FAP fluorogen, flow cytometry; Beta-2 adrenergic receptor (Homo sapiens), P07550; AID 504454, 2011; response, % (no concentration beside the values); 340,000 compounds, 0.43% hits; Am2.2-beta2AR cells;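 active means response above a set limit, near 3 SD of response in nonfluorescent compounds, cut at about 42% in these data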
Target sequence (P07550 whole entry, looked up): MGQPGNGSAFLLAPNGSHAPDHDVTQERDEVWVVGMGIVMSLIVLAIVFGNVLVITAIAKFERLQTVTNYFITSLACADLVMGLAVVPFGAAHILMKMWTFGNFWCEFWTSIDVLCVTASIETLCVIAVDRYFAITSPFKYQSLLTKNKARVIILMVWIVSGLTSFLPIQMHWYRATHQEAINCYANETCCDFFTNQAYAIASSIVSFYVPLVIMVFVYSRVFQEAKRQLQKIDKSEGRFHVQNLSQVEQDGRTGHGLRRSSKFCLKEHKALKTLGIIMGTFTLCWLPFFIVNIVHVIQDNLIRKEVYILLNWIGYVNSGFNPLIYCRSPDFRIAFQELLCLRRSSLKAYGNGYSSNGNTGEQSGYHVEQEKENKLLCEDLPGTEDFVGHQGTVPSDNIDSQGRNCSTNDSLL
MEKK2wt PB1 HTS = modulators of MEK5 binding to wildtype MEKK2, primary screen, biochemical, multiplex bead flow cytometry, Alexa488-MEK5; 290,000 compounds, 1.1% hits; Alexa488-MEK5 binding to MEKK2 WT; actives lie on both sides; Mitogen-activated protein kinase kinase kinase 2 (Homo sapiens), Q9Y2U5; binding response (% of control), % at 10 µM; in the data active means binding response below about 67% or above about 130%
GRK2 inh = compounds blocking aptamer binding on GRK2 – biochemical, human GRK2, bead flow cytometry, HTS, primary screen. inhibition of aptamer binding, % at 10 µM. 330,000 compounds, 0.59% hits. FAM-aptamer displacement from GRK2. Beta-adrenergic receptor kinase 1 (Homo sapiens), P25098;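 active means inhibition of aptamer binding above 40%, roughly 3 SD of noise, on plates passing a quality check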;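 further: median bead fluorescence of bound FAM aptamer so fluorescent compounds give negative values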
MEKK3 PB1 HTS = modulators of MEKK3-MEK5 PB1 binding, primary screen, biochemical, wildtype MEKK3, multiplex bead flow cytometry, Alexa488-MEK5. Mitogen-activated protein kinase kinase kinase 3 (Homo sapiens), Q99759. bead-based flow cytometry, Alexa488-MEK5 binding to MEKK3; actives lie on both sides; 0 = blocked by unlabeled MEK5, 100 = vehicle. binding response (% of control), % at 10 µM. 290,000 compounds, 1.4% hits. AID 1529, 2009;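 active means binding response more than 3 SD above or below the average of its plate-row segment, actives on both sides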;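 further: Alexa488 bead fluorescence after subtracting the streptavidin-only scavenger bead signal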
MEKK2 mut-MEK5 = MEK5 binding signal on mutant MEKK2 PB1, primary screen, biochemical, multiplex bead flow cytometry, Alexa488-MEK5 | Alexa488-MEK5 binding to MEKK2 mutant | percent response, % at 10 µM | 290,000 compounds, 0.35% hits; in the data active means percent response above about 24%, passing the limit was not always enough
MEKK2wt confirm = modulators of MEK5 binding to wildtype MEKK2, confirmation, biochemical, single concentration, multiplex bead flow cytometry; shares compounds with MEKK3 PB1 HTS; 5,900 compounds, 2.4% hits; binding response (% of control), % at 10 µM; Alexa488-MEK5 binding to MEKK2 WT; actives lie on both sides; in the data active means binding response below about 16% or above about 210%; inactive means in between
MEKK2mut confirm = mutant MEKK2 PB1-MEK5 binding signal retest – biochemical, single concentration, multiplex bead flow cytometry, confirmation; shares compounds with MEKK3 PB1 HTS; Alexa488-MEK5 binding to MEKK2 mutant; percent response, % at 10 µM; 5,900 compounds, 2% hits; in the data active means percent response mostly above about 71%, no sharp cut-off; inactive means mostly below about 38%;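 further: higher means compound restores mutant binding toward wildtype level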
MEKK3-MEK5 inh = MEKK3 wild-type PB1 binding to MEK5, inhibitors, confirmation, biochemical, bead multiplex flow cytometry, single concentration, wildtype. shares compounds with MEKK3 PB1 HTS. Alexa488-MEK5 binding to MEKK3; active compounds read low. binding response (% of control), % at 10 µM. 5,900 compounds, 1.8% hits. AID 1894, 2009;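 active means binding response below 72% of control, or above a set upper limit, though filed actives all read lower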;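 further: lower values mean stronger disruption of MEK5 binding to MEKK3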
A number is an active result; – = inactive; · = no result shown; [ ] = another dose, or the depositor's remark.

SMILES | Beta2AR agonist | MEKK2wt PB1 HTS | GRK2 inh | MEKK3 PB1 HTS | MEKK2 mut-MEK5 | MEKK2wt confirm | MEKK2mut confirm | MEKK3-MEK5 inh
CN1CCN(C(=S)NC(=O)c2ccc(C(C)(C)C)cc2)CC1 | – | – | – | – | – | · | · | ·
O=C(NCC1CCCCC1)C1(CC2CC(c3cccc(Br)c3)=NO2)CCNCC1 (configuration not stated) | – | 145.0 | – | – | – | – | – | –
CCCCNC(=O)c1ccc(Cn2c(=S)[nH]c3c([nH]c4ccc(OC)cc43)c2=O)cc1 | – | – | – | – | – | · | · | ·
COc1cccc(C2c3[nH]c4ccccc4c3C[C@H]3C(=O)N(CCCCCO)CC(=O)N23)c1 (some centres not stated) | – | – | – | – | – | · | · | ·
Cc1ccc(N=Cc2sc(O)c3ccccc23)cc1 | – | – | – | – | – | · | · | ·
O=C(NCc1ncc(C(F)(F)F)cc1Cl)Nc1ccccc1 | – | – | – | – | – | · | · | ·
Cc1cc(C)nc(NNC(=O)c2ccccc2O)n1 | – | – | – | 129 | – | – | – | –
O=C(NCc1ccccc1CN1CCCC1)c1cc2cc(Cl)ccc2o1 | – | · | – | · | · | · | · | ·
CCOC(=O)[C@@H]1[C@H]2COc3cc(OC)ccc3[C@@H]2N2C(=O)N(c3ccc(Cl)cc3)C(=O)[C@@]12C | – | – | – | – | – | · | · | ·
CS(=O)(=O)N(Cc1ccccc1)c1ccc(C(=O)NCC2CCCO2)cc1 (configuration not stated) | – | – | – | 123 | – | – | – | –
CC(=O)c1ccc(N2CCN(C(=O)CCS(=O)(=O)c3ccc4c(c3)NC(=O)CS4)CC2)cc1 | – | – | – | – | – | · | · | ·
O=[N+]([O-])c1ccc(C2=NN(c3ccccc3)C(c3ccco3)C2)cc1 (configuration not stated) | – | 33.0 | · | – | 124.0 | – | – | –
OC1(c2ccc(Cl)cc2)CCN(Cc2c[nH]c3ccccc23)CC1 | – | 151.0 | – | – | – | – | – | –
COc1ccc(S(N)(=O)=O)cc1C(=O)NCCCN1CCN(c2cccc(Cl)c2)CC1 | – | · | – | · | · | · | · | ·
COc1ccc(CNc2nc3c(c(=O)[nH]c(=O)n3C)n2CCCc2ccccc2)cc1 | – | – | – | – | – | · | · | ·
O=C(CC1NCCc2ccccc21)Nc1ccc(Oc2ccccc2)cc1 (configuration not stated) | – | 160 | – | – | – | – | – | –
COC(=O)c1ccc(N2NC(=O)/C(=C/c3ccc(OC)c(OC)c3)C2=O)cc1 | – | – | – | – | – | · | · | ·
Cc1[nH]n(-c2ccc([N+](=O)[O-])cc2)c(=O)c1C=NCCN1CCN(C(=O)c2cccc(F)c2)CC1 | – | – | – | 127 | – | – | – | –
Cc1cc([N+](=O)[O-])cc2c1NC(=O)C2(O)N1CCCCCC1 (configuration not stated) | – | – | – | 163 | – | – | – | –
Cc1cc(NCCCN2CCOCC2)n2ncc(-c3ccc(Cl)cc3)c2n1 | – | 147 | – | – | – | – | – | –
CCc1nc2ccc(C(=O)NCCCN3CCN(c4ccccc4F)CC3)cc2nc1CC | – | 137 | – | – | – | – | – | –
O=c1[nH]c2ccccc2n2cnnc12 | – | – | – | 147 | – | – | – | –
O=C(NCC1CCCO1)C(c1cccs1)N(C(=O)Cn1nnc(-c2cccs2)n1)C1CCCC1 (configuration not stated) | – | – | – | – | – | · | · | ·
COc1cc(/C=N/NC(=O)C2(O)c3ccccc3-c3ccccc32)ccc1O | – | – | – | 148 | – | – | – | –
CCN(CC)c1ccc2cc(-c3nnc(-c4ccccc4)o3)c(=O)oc2c1 | · | 60.0[inhibitor] | – | – | – | – | – | –
SMILES | Beta2AR agonist | MEKK2wt PB1 HTS | GRK2 inh | MEKK3 PB1 HTS | MEKK2 mut-MEK5 | MEKK2wt confirm | MEKK2mut confirm | MEKK3-MEK5 inh
O=c1c2ccccc2c(C=NC2CCN(Cc3ccccc3)CC2)c(O)n1Cc1ccc2c(c1)OCO2 | · | 154 | – | – | – | – | – | –
O=c1c2cc(Cl)ccc2oc2nc3n(c(=O)c12)CCCS3 | – | – | – | 74[inhibitor] | – | – | – | –
O=c1[nH]c(/C=C/c2ccccc2[N+](=O)[O-])nc2ccccc12 | – | – | – | 132 | – | – | – | –
CC1Sc2ccc(C(=O)Nc3ncccc3O)cc2NC1=O (configuration not stated) | – | · | – | · | · | · | · | ·
c1csc(CNc2ccc3c(c2)OCCO3)c1 | – | – | – | 131 | – | – | – | –
OCC[C@H]1C[C@H](O)[C@@H](O)[C@@]2(CCc3ccccc3O2)O1 | – | · | – | · | · | · | · | ·
CCOC(=O)/C=C1\Nc2ccccc2SC1=O | – | 2.0[inhibitor] | – | 2.0[inhibitor] | – | – | – | –
COCCN1Cc2cc3cc(C)ccc3nc2SC1=Nc1cccc(OC)c1 | – | – | – | – | – | · | · | ·
O=C(N/N=C/c1cc2ccccc2nc1Cl)[C@H]1C[C@@H]1c1ccccc1 | – | – | – | 168.0 | – | – | – | –
CCOc1ccccc1C(=O)Nc1ccccc1O | – | – | – | 78[inhibitor] | – | – | – | –
COc1cccc(CNC(=O)CCCn2c(=S)[nH]c3cc4c(cc3c2=O)OCO4)c1 | – | – | – | – | – | · | · | ·
CN1CCN(Cc2nc3ccccc3c(=O)n2Cc2nc(-c3ccc4ccccc4c3)cs2)CC1 | – | 195 | – | – | 51 | – | – | –
O=C(c1cc(C2CC2)nn1-c1ccccc1)N1CCN(S(=O)(=O)c2c(F)cccc2F)CC1 | – | · | – | · | · | · | · | ·
Cn1nc2c3cc(F)ccc3n(Cc3ccc(F)cc3)cc-2c1=O | – | – | – | – | – | · | · | ·

Screening data (PubChem BioAssay)
